This note sets out measurements from ChEMBL document CHEMBL3988442, “University of Dundee, Small-Polar-MMV Screening Library” (2021).

For some of these results: Results with a measured potency or affinity are listed apart.

What all share (design): scale not given: direction of the effect not stated beside the values
The target of assay [1] is Protein translocase subunit SecA (Escherichia coli (strain K12)) (UniProt P10408). The assay can be described thus: Assay to Identify E. coli SecA ATPase Inhibitors. It is filed as functional. The following applies: 30 µM.
For assay [2], the target named is T1, Ubiquitin-activating enzyme e1, putative (Leishmania donovani (strain BPK282A1)) (UniProt E9BSI1).
T1 sequence (whole entry): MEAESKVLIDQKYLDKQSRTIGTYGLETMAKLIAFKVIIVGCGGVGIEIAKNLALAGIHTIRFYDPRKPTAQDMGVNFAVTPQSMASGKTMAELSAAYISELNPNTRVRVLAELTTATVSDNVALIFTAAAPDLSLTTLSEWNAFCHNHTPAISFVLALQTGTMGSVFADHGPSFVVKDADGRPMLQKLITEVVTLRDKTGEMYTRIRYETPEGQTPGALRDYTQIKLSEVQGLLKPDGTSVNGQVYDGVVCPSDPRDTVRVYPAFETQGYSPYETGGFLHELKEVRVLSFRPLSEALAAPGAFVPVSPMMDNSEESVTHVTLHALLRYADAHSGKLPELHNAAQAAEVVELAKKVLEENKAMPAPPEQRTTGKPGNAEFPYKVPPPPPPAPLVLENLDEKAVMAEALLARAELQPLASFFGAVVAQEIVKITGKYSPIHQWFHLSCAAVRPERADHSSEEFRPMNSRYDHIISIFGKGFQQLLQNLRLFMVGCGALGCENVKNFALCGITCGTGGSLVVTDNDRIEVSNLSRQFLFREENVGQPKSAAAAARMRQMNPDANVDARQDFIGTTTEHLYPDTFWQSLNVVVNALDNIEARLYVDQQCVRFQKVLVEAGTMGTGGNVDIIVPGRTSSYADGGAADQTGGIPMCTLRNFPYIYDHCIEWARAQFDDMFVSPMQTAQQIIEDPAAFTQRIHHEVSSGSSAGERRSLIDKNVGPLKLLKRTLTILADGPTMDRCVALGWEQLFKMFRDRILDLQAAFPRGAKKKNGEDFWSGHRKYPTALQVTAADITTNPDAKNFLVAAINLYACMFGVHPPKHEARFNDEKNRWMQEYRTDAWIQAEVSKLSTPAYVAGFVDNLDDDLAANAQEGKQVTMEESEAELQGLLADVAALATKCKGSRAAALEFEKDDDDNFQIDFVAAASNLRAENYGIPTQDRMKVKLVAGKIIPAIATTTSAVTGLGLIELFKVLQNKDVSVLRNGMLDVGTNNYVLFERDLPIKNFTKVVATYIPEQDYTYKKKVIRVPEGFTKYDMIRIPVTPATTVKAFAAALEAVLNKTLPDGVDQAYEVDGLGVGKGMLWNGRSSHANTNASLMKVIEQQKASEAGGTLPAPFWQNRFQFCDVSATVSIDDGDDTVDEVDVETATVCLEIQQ
Nature of the assay: Leishmania donovani Ubiquitin Activating Enzyme (LdE1). The format is functional. The following applies: 30 µM.

Assay [3] has as its target AMP-activated protein kinase, AMPK (Homo sapiens) (UniProt P54646+O43741+P54619+Q9UGJ0+Q9Y478+Q13131+Q9UGI9). Nature of the assay: AMP-dependent Kinase enzyme assay. An in vitro enzyme assay that detects ADP turnover that is directly proportional to AMPK activity. This uses naive AMPK that is activated during the assay with MK-8722. It is filed as functional. The following applies: 30 µM.

Assay [4] deals with Sialic acid-binding Ig-like lectin 9 (Homo sapiens) (UniProt Q9Y336). The assay can be described thus: Hs-Siglec9 ALPHAscreen SOP 20170721. The following applies: 10 µM. On the technique in general: In Alpha technology, singlet oxygen from a donor bead excites a nearby acceptor bead.
The next assay has as its system Trypanosoma cruzi. The assay can be described thus: Trypanosoma cruzi phosphomannomutase and mannose-1-phosphate guanylyltransferase assay. It is filed as functional. The following applies: 10 µM.
The target in assay [5] is T2, Arginase-2, mitochondrial (Homo sapiens) (UniProt P78540).
T2 sequence (whole entry): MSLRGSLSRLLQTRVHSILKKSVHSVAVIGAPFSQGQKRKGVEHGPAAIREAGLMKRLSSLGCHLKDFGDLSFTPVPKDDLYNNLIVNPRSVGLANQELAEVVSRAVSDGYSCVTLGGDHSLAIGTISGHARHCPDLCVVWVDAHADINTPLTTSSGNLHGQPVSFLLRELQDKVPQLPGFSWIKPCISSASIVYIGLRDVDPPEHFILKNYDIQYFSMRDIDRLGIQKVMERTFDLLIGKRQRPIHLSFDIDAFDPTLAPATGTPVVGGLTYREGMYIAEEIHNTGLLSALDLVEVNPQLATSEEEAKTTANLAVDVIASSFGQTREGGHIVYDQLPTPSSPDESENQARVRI
Nature of the assay: in vitro enzyme assay to detect the production of urea directly proportional to the activity of Arginase II. Note: in the data most compounds retested in dose-response had high values. It is filed as functional. The following applies: 33.3 µM.

In assay [6] the target is T3, Proteasome subunit beta (Trypanosoma cruzi) (UniProt O96673).
T3 sequence (whole entry): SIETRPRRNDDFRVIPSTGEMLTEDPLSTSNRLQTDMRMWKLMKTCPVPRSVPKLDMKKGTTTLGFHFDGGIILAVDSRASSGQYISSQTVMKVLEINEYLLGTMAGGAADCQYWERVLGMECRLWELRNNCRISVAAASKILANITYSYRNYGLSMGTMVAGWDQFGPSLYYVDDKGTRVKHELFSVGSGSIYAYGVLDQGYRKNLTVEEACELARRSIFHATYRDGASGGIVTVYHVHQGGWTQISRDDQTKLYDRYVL
The assay can be described thus: Trypanosoma cruzi proteasome chymotrypsin-like activity (TcProtChymo) assay. Note: in the data most compounds retested in dose-response had high values. It is filed as functional. The following applies: 9.37 µM.

For a further assay, the species on record is Homo sapiens. Nature of the assay: To identify inhibition of the IFN signalling (Jak-Stat) pathway via expression of an eGFP reporter gene under the control of an IFN-stimulated response element (ISRE) containing MxA promoter. It is filed as functional. The following applies: 30 µM.
Assay [7] has as its target T4, Tyrosyl-tRNA synthetase, putative (Trypanosoma cruzi (strain CL Brener)) (UniProt Q4DSP6).
T4 sequence (whole entry): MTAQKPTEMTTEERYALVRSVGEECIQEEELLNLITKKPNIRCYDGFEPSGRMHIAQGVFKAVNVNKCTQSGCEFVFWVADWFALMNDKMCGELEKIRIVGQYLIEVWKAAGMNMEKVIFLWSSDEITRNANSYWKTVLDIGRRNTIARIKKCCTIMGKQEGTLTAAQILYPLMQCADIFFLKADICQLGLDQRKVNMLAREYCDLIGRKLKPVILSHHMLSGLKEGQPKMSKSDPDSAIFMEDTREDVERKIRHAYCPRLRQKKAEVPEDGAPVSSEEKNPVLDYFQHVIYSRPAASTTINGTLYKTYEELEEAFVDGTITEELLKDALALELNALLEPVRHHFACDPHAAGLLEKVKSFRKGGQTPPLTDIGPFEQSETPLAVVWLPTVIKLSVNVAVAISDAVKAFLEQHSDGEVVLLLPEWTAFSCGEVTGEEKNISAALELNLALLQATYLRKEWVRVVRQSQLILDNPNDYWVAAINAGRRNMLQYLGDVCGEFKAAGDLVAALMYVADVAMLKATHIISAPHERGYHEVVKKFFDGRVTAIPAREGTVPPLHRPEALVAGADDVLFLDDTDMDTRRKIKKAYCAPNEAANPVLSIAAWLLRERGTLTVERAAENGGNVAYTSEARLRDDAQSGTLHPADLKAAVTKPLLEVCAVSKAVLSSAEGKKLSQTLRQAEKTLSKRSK
The assay can be described thus: Trypanosoma cruzi tyrosyl tRNA synthetase (TcYRS) _High Tyrosine SOP. Note: in the data most compounds retested in dose-response had high values. The format is functional. The following applies: 30 µM.

Assay [8] addresses T4, Tyrosyl-tRNA synthetase, putative (Trypanosoma cruzi (strain CL Brener)). The assay can be described thus: Trypanosoma cruzi tyrosyl tRNA synthetase (TcYRS) SOP. It is filed as functional. The following applies: 30 µM.
The target of assay [9] is Chromo domain-containing protein 1 (Saccharomyces cerevisiae (strain ATCC 204508 / S288c) (Baker's yeast)) (UniProt P32657). The assay can be described thus: ScCHD-1 Enzyme Inhibition Assay. Note: in the data most compounds retested in dose-response had high values. The format is functional. The following applies: 30 µM.
Sequence of Chromo domain-containing protein 1 (Saccharomyces cerevisiae (strain ATCC 204508 / S288c) (Baker's yeast)) (P32657 whole entry, the tested form may be a part): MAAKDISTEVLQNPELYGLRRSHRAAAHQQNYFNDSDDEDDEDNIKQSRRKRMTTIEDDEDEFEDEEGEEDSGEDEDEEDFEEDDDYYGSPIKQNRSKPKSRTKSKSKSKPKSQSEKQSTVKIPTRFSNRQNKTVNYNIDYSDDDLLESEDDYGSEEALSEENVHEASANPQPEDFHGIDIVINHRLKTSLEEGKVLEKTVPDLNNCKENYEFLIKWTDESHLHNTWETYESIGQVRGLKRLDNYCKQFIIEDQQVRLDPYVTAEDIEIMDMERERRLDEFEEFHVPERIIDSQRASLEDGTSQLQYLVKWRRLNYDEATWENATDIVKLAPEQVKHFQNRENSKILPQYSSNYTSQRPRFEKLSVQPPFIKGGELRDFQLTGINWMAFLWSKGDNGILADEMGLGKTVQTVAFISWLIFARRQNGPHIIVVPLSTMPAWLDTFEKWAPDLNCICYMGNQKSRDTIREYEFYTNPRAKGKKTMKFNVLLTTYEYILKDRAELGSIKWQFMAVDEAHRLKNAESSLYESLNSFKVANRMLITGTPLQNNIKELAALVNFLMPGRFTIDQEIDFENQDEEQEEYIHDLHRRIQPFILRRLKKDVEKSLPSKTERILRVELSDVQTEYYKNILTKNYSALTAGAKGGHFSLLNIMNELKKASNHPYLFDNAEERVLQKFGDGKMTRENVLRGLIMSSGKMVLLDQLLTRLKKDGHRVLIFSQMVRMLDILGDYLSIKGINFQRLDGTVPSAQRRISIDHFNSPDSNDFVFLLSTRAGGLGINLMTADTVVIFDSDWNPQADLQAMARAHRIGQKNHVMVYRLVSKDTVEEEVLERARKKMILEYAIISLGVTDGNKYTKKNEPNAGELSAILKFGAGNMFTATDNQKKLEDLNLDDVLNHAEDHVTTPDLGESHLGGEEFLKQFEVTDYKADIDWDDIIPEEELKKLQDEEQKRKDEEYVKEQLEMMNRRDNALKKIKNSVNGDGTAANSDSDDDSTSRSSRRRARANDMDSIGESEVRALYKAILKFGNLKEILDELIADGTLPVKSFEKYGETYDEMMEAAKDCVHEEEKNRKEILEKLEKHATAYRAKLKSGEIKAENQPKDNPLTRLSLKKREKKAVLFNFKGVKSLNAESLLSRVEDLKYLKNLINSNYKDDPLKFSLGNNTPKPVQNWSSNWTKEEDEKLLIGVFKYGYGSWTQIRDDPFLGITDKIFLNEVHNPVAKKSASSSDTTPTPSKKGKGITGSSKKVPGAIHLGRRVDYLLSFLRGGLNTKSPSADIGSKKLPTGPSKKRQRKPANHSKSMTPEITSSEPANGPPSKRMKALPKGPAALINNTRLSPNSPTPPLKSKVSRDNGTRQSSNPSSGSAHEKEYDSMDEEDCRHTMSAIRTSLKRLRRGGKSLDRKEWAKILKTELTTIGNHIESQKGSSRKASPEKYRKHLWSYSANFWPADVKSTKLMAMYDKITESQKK

Sequence of Protein translocase subunit SecA (Escherichia coli (strain K12)) (P10408 whole entry): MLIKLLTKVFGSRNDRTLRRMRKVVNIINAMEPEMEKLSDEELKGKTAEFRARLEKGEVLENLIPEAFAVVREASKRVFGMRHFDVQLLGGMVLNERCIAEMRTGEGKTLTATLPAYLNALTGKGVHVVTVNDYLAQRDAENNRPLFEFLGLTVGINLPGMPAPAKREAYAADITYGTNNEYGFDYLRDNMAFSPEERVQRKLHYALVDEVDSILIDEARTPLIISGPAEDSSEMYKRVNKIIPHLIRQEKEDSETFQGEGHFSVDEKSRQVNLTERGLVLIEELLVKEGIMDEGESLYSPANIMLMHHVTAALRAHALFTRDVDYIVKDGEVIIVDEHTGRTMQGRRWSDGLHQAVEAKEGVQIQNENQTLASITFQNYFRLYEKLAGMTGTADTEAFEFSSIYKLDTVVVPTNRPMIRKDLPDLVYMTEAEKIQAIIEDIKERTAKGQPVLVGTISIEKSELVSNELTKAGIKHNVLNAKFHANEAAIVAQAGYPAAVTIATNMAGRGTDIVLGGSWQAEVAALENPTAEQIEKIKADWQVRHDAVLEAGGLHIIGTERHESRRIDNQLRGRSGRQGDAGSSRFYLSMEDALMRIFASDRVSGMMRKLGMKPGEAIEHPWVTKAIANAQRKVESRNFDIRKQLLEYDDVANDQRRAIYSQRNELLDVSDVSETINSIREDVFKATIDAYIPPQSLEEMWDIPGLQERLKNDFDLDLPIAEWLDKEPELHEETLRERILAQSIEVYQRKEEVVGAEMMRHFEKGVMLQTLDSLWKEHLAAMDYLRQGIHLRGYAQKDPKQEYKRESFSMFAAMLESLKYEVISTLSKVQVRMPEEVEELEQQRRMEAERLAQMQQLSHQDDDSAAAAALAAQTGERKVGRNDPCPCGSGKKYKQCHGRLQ
Sequence of Sialic acid-binding Ig-like lectin 9 (Homo sapiens) (Q9Y336 whole entry): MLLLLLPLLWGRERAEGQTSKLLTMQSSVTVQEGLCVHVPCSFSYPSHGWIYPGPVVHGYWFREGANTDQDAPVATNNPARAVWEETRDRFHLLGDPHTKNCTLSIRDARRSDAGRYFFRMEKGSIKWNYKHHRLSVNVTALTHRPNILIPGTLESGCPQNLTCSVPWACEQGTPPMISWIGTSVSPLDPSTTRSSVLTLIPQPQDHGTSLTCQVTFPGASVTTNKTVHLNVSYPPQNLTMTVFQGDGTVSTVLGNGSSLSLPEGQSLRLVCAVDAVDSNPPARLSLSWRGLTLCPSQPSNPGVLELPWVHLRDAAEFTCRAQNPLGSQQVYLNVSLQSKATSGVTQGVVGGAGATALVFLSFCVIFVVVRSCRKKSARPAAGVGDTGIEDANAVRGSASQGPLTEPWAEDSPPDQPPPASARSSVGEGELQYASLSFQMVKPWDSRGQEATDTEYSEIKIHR

`c1cnn(CCN2CCOC(Cn3cncn3)C2)c1` (stereo unspecified): the Percent Effect was -1.82% in [1]; 17.7% in assay [2]; -6.27% in assay [3]; -8.37% in assay [4]; -0.283% in the assay on Trypanosoma cruzi; 3.8% in assay [5]. Also, the Percent Effect in assay [6] was 14.3%; in the assay filed under Homo sapiens, -0.00724%; in [7], 10.3%; in assay [8], 24.1%; in [9], -9.31%.

In the case of `CO[C@H]1CCN(C(=O)Cc2ccccn2)[C@H]1Cc1ccncc1`, the Percent Effect was -0.476% in assay [1]; 16% in assay [2]; 1.42% in assay [3]; -1.93% in assay [4]; -4.53% with Trypanosoma cruzi; -2.56% in assay [5]. Also, the Percent Effect in assay [6] is 8.02%; in the assay filed under Homo sapiens, 7.43%; in assay [7], 3.19%; in [8] it was 11.5%; in assay [9], -2.72%.

`Fc1ccc(OCc2noc(CN3CCc4cncnc4C3)n2)cc1`: the Percent Effect was -0.114% in assay [1]; 13.2% in [2]; -14.5% in assay [3]; 2.94% in assay [4]; 2.26% in the assay with Trypanosoma cruzi; -29.5% in assay [5]. In addition, the Percent Effect in [6] was 18.1%; in the assay listed under Homo sapiens, 1.44%; in assay [7], 31.9%; in [8], 21.9%; in assay [9] it was -2.74%.

As for `CCC(=O)N1CCC2(COCc3c(C)nc(N(C)C)nc32)C1` (stereo unspecified), the Percent Effect in [1] is -9.59%; in assay [2] it was 0%; in assay [3] it was 0.948%; in assay [4], 16.9%; in the assay with Trypanosoma cruzi, -0.586%; in [5], -0.417%. For the same molecule, the Percent Effect in assay [6] is 10.7%; in the assay listed under Homo sapiens, 4.78%; in assay [7], 0%; in assay [8], 3.66%; in assay [9], -4.5%.

`CN(C)CC(=O)N1Cc2nc(C(=O)NCc3ccncc3)oc2C1`: the Percent Effect was -0.101% in assay [1]; 13.3% in assay [2]; -4.75% in assay [3]; 4% in assay [4]; 3.86% with Trypanosoma cruzi; -49.3% in [5]. Besides, the Percent Effect is 14.4% in assay [6]; -9.53% in the assay filed under Homo sapiens; 0% in assay [7]; 20% in assay [8]; -6.75% in [9].

For `CCc1noc(CNc2cc(F)ccc2OCC2CCCO2)n1` (stereo unspecified), the Percent Effect in [1] was -0.224%; in assay [2], -2.7%; in assay [3], -4.16%; in assay [4], 1.82%; with Trypanosoma cruzi, -4.83%; in [5], -0.476%. Besides, the Percent Effect in [6] is 11.9%; in the assay filed under Homo sapiens it was 2.67%; in assay [7] it was -0.529%; in [8], 0%; in assay [9], -1.43%.

As to `CNC(=O)COc1ccc(CNCc2ccc(F)cc2F)cc1`, the Percent Effect is -3.24% in assay [1]; 6.94% in [2]; 7.47% in [3]; -14.2% in [4]; -5.93% in the assay with Trypanosoma cruzi; -1.32% in assay [5]. The Percent Effect in [6] is 18.6%; in the assay filed under Homo sapiens, 6.07%; in assay [7], 4.21%; in assay [8], 5.13%; in [9], -3.63%.

As to `CN1CCC(Cc2cc(Nc3ncccn3)ncn2)CC1`, the Percent Effect in assay [1] is -1.87%; in [2], 6.76%; in assay [3] it was 11.2%; in assay [4] it was 0.0242%; in the assay with Trypanosoma cruzi it was -1.98%; in assay [5], -1.16%. The Percent Effect was 2.34% in assay [6]; 6.81% in the assay filed under Homo sapiens; 4.3% in assay [7]; 9.09% in assay [8]; -10.4% in assay [9].

Regarding `CCc1ncc2c(n1)CN(Cc1nc(-c3ccsc3)no1)CC2`, the Percent Effect was -3.47% in assay [1]; -18.4% in [2]; -15.2% in assay [3]; -3.23% in assay [4]; -1.77% with Trypanosoma cruzi; -0.719% in assay [5]. Also, the Percent Effect was 7.02% in assay [6]; -16.8% in the assay listed under Homo sapiens; 9.36% in assay [7]; -1.24% in assay [8]; 8.2% in assay [9].

`CNC(=O)c1ccc(C(=O)N2CCCC2c2cnn(C)c2)cn1` (stereo unspecified): the Percent Effect in [1] is -3.23%; in assay [2] it was 7.89%; in [3] it was -6.87%; in assay [4], 5.79%; with Trypanosoma cruzi, 3.08%; in assay [5] it was -2.88%. Further, the Percent Effect is 9.05% in assay [6]; -13.2% in the assay filed under Homo sapiens; 5.42% in assay [7]; 6.17% in assay [8]; -6.61% in [9].

Turning to `CC(=O)N1CCCN(C(=O)CCc2c(C)noc2C)CC1`, the Percent Effect in assay [1] is -5.5%; in assay [2] it was 18.4%; in [3], -6.52%; in [4] it was -3.87%; in the assay on Trypanosoma cruzi, 3.95%; in assay [5], 0.766%. The Percent Effect in assay [6] is 9.52%; in the assay listed under Homo sapiens, 9.31%; in assay [7], 8.33%; in assay [8] it was 19.5%; in assay [9] it was -11.2%.
